# PubChem BioAssay (NCI)
# This is part of a sample that, as a whole, favours compounds with a hit. Of some 83,000 tested, about 20% had one in any assay.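 Single-dose data. Exposure time 48 hours. Values below 10 considered active.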 Values without a mark were called inactive. Active and inactive are the calls of the source.
# Tests used:
# Experiment in all cases: NCI-60 one-dose screen, 48 h (100 = growth as untreated, 0 = no growth, -100 = all killed)
# Conditions in all cases: 10 µM unless noted
# NCI-H23 lung = test system: NCI-H23 lung
# NCI-H226 lung = test system: NCI-H226 lung
# NCI-H322M lung = test system: NCI-H322M lung
# HOP-62 NSCLC = test system: HOP-62 NSCLC
# NCI-H460 lung = test system: NCI-H460 lung
# HOP-92 NSCLC = test system: HOP-92 NSCLC
# NCI-H522 lung = test system: NCI-H522 lung
# 786-0 renal = test system: 786-0 renal
# COLO 205 colon = test system: COLO 205 colon
# A549/ATCC NSCLC = test system: A549/ATCC NSCLC
Compound,growth (NCI-H23 lung),growth (NCI-H226 lung),growth (NCI-H322M lung),growth (HOP-62 NSCLC),growth (NCI-H460 lung),growth (HOP-92 NSCLC),growth (NCI-H522 lung),growth (786-0 renal),growth (COLO 205 colon),growth (A549/ATCC NSCLC)
NC(=O)CC1(O)C=C(Br)C(=O)C(Br)=C1,57.3%,-57.6% (active),113%,108%,104%,-50.9% (active),-49.7% (active),70.8%,-66.1% (active),–
CCOc1cc(N)ccc1C(=O)NCCCN(CC)CC,87.9%,93.6%,100%,98.3%,110%,90.6%,–,100%,–,104%
N=c1ccn2c(n1)OC1C(O)C(CO)OC12 (stereo not drawn),24.7%,45.1%,63.8%,24.5%,-9.72% (active),49.2%,–,15%,–,16.2%
C=CCOc1cccc(/C=C2\SC(=Nc3ccc(O)cc3)NC2=O)c1,40.2%,-9.25% (active),53.5%,25.6%,2.23% (active),30.8%,–,11.2%,–,18.6%
COc1cc2c(cc1OC)-c1ccc3cc4c(cc3c1N(CCN1CCCC1)C2)OCO4,10.9%,-3.34% (active),5.86% (active),-18.1% (active),-19.4% (active),22.8%,–,-32% (active),–,5.78% (active)
C=C(C)[C@@H]1CC[C@]2(C(=O)NCC(=O)O)CC[C@]3(C)[C@H](CC[C@@H]4[C@@]5(C)Cc6c([nH]c7ccccc67)C(C)(C)[C@@H]5CC[C@]43C)[C@@H]12,73.5%,87.8%,85.5%,58.5%,88.5%,81%,–,84.4%,–,67.1%
Cc1ccc(C)c2c1C(=O)OC2=O,95.5%,98.4%,89.3%,92.1%,111%,128%,–,101%,–,99.4%
COc1cc(CNC(=O)/C=C/C=C/c2ccc3c(c2)OCO3)ccc1OCc1cn(-c2ccc(Cl)c(Cl)c2)nn1,-34.1% (active),31.2%,21.6%,-19.8% (active),-57.5% (active),-14.7% (active),–,-40.6% (active),–,2.23% (active)
COc1cc2ccccc2cc1C(=O)NC(=S)Nc1ccc(-c2nc3ccccc3[nH]2)cc1,72.9%,102%,90.9%,79.9%,69.1%,93.7%,–,38%,–,92.1%
